Molecular target: AP1S1
Test: pooled miR-30 sensor sort-seq; sequence = guide strand
Settings: shRNA

Row | Sequence | sensor-assay potency score (higher = more potent)
1 | TTCCGTTCCTTGTCCGAAGTGG | 0.268
2 | TTATAGACAACTTTGAGGTCCC | 0.854
3 | ATAGACAACTTTGAGGTCCCTC | 0.0527
4 | TCTAAGAGCTCCACGTATCGGT | 0.301
5 | TCCAGCTCGCACACACTGCCAA | -0.956

Molecular target: AP2B1
Test: as above
Settings: shRNA

Row | Sequence | sensor-assay potency score (higher = more potent)
6 | TAGAGAATCCAGAAATCCCTGA | 0.164
7 | TTTAGTTCAAATATTTCTCCTT | 0.5
8 | TTTCATTGTTGAGTTCAGCTTT | 0.578
9 | TTGTTTTGCAACTTGCTGGAAA | -0.458
10 | TTGTTGTTTTGCAACTTGCTGG | -0.34
11 | TATTGTAGTAGTCAGAATCCTT | 0.0218
12 | TAGCATATTCTTTCAGTTCTGC | 0.583
13 | TCATCCTTCAAGCACTTGCGGA | -1.05
14 | TAGAAGATCACCTTGAGAGGGG | 0.529
15 | TTTCTAGTAACTCATCTGCATT | -1.34
16 | TTCATTAGGACTTTTACCGCTG | 0.615
17 | TAAATGACATTCCTTAATCTGA | -0.695
18 | AAAGAGAGAACTAACATCCTTC | 0.773
19 | TTTCAGTTCTGCCAGAACCTGA | -0.77
20 | TAACAATTCTAGAAACTTCATT | -0.559
21 | TCGAACAAAGTCAACATCCACC | -0.757
22 | TTGTTTTTCACAGCCACCTGGA | -0.558
23 | TTAGTTCAAATATTTCTCCTTT | 0.546
24 | TAGTTCCAGATTGTCAGTCTGC | -0.496
25 | TTCAGATCAAGTAAGTTGCTGT | 1.15
26 | AATAGTATAAACATTGTTGTTT | -0.183
27 | TTCATCGTGAAAACCCTCCAGG | -0.0807
28 | TTCTGTAATTTTGTCTACCCGG | -1.02
29 | TAATCTGAAACTGAAGTTCATT | -0.631

Molecular target: AP3B1
Test: as above
Settings: shRNA

Row | Sequence | sensor-assay potency score (higher = more potent)
30 | TTTGAATTGACATAGTTGCTAT | -0.399
31 | TACTTCTACATTTCGAACTGAT | 0.236
32 | TTCTTCAGCATATCGAACCAGG | -0.815
33 | TTGCTTTAGATCTTCATTCTTC | 0.267
34 | TTCTTTATAACAACCACACTTT | 0.0495
35 | TTTCTTTGAATTGACATAGTTG | -0.577
36 | TTATGAATCAGATCTATTCTGT | 0.754
37 | TAAACATATACCAACTTCTTGA | -0.605
38 | TACATTCGGAACAATAAGCTGC | 0.383
39 | TAGATCTTCATTCTTCTTCAAA | -0.874
40 | TAGAAGTGAAACATCTTTGGTA | 0.763

Reference: the OligoGym collection
